Test results reported in the supplement of paper PMC10849652.
The full data set covers some 7,900 targets. This sample favours those with a hit. About 0.6% of all pairs of compound and target were hits. A number with no mark means an inactive call.

Sequence of UniProt Q9H410 (Q9H410 whole entry, looked up): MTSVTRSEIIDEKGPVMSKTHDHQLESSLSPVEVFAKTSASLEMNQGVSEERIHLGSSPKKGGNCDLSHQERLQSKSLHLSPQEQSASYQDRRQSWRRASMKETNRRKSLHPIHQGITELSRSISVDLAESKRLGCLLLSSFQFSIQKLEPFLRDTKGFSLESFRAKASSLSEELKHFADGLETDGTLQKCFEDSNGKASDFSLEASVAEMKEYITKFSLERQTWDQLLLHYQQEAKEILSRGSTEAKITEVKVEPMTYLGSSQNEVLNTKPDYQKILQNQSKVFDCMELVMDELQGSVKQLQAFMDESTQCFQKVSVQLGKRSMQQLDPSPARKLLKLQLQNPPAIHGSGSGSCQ
Sequence of UniProt Q96G46 (Q96G46 whole entry, looked up): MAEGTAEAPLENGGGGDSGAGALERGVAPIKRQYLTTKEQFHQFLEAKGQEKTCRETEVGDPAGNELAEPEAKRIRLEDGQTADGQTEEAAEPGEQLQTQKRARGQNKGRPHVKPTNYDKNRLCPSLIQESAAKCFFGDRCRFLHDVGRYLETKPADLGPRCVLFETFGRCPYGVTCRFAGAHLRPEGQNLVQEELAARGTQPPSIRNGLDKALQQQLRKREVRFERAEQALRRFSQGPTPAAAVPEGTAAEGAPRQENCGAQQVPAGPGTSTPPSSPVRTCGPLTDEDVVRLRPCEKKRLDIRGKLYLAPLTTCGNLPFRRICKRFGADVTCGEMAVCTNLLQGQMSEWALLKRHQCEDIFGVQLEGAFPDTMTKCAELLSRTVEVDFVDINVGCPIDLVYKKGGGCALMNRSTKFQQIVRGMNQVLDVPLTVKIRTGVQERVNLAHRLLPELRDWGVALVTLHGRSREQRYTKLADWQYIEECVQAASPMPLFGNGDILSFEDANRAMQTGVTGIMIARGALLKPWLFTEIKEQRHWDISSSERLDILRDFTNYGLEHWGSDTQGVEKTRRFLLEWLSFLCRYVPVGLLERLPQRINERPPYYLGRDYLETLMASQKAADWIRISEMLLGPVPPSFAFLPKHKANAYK
Sequence of UniProt Q7Z2Z2 (Q7Z2Z2 whole entry, looked up): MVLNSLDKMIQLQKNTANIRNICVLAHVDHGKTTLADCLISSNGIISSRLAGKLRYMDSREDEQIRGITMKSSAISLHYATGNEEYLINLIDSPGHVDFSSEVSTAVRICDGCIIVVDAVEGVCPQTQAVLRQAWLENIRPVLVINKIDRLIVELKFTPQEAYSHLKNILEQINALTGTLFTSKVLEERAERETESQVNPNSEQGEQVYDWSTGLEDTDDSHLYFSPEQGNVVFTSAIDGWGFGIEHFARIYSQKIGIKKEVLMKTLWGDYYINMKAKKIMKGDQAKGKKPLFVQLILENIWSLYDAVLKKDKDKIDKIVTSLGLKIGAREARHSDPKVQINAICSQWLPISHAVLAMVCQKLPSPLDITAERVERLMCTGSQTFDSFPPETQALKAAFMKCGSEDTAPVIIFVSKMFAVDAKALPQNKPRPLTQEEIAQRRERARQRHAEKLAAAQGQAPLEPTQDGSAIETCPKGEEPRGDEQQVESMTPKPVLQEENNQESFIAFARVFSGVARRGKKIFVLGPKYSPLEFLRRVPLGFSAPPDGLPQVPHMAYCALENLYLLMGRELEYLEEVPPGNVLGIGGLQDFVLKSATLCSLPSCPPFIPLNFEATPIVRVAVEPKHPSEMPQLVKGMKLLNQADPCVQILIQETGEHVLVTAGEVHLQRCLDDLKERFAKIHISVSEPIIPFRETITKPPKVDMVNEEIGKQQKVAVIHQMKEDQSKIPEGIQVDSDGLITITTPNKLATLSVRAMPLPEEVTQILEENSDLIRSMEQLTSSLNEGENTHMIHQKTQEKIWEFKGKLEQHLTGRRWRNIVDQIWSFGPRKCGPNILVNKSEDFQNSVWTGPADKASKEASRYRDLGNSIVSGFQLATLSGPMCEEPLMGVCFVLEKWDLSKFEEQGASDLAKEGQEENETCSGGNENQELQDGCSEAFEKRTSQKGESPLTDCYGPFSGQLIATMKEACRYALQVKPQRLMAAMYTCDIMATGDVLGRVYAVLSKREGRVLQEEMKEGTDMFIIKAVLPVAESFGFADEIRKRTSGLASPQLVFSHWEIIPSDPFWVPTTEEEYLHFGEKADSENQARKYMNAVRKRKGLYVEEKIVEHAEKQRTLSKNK
Sequence of UniProt Q9C073 (Q9C073 whole entry, looked up): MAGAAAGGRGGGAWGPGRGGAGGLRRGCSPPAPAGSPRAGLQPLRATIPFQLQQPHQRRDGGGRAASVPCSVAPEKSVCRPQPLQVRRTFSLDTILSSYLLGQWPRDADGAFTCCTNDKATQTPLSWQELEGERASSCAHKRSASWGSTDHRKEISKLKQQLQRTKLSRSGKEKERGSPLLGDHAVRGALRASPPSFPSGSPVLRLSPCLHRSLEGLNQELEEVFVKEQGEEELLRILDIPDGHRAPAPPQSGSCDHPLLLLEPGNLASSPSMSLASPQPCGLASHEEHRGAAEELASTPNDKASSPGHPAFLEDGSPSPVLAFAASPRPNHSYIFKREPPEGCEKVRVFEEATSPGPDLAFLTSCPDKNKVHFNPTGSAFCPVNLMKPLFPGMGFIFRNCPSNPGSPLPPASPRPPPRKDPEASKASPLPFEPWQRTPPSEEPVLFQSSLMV
Sequence of UniProt P25774 (P25774 whole entry, looked up): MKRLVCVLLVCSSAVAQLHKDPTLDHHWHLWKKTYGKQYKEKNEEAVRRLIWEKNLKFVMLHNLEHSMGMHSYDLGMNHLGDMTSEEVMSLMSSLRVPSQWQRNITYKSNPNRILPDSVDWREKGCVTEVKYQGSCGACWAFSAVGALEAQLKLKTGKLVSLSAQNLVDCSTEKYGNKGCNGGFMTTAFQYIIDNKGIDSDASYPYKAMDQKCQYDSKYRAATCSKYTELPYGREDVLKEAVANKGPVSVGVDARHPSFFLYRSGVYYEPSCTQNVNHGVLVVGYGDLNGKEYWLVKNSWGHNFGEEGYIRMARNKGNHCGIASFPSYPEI
Sequence of UniProt Q8N3D4 (Q8N3D4 whole entry, looked up): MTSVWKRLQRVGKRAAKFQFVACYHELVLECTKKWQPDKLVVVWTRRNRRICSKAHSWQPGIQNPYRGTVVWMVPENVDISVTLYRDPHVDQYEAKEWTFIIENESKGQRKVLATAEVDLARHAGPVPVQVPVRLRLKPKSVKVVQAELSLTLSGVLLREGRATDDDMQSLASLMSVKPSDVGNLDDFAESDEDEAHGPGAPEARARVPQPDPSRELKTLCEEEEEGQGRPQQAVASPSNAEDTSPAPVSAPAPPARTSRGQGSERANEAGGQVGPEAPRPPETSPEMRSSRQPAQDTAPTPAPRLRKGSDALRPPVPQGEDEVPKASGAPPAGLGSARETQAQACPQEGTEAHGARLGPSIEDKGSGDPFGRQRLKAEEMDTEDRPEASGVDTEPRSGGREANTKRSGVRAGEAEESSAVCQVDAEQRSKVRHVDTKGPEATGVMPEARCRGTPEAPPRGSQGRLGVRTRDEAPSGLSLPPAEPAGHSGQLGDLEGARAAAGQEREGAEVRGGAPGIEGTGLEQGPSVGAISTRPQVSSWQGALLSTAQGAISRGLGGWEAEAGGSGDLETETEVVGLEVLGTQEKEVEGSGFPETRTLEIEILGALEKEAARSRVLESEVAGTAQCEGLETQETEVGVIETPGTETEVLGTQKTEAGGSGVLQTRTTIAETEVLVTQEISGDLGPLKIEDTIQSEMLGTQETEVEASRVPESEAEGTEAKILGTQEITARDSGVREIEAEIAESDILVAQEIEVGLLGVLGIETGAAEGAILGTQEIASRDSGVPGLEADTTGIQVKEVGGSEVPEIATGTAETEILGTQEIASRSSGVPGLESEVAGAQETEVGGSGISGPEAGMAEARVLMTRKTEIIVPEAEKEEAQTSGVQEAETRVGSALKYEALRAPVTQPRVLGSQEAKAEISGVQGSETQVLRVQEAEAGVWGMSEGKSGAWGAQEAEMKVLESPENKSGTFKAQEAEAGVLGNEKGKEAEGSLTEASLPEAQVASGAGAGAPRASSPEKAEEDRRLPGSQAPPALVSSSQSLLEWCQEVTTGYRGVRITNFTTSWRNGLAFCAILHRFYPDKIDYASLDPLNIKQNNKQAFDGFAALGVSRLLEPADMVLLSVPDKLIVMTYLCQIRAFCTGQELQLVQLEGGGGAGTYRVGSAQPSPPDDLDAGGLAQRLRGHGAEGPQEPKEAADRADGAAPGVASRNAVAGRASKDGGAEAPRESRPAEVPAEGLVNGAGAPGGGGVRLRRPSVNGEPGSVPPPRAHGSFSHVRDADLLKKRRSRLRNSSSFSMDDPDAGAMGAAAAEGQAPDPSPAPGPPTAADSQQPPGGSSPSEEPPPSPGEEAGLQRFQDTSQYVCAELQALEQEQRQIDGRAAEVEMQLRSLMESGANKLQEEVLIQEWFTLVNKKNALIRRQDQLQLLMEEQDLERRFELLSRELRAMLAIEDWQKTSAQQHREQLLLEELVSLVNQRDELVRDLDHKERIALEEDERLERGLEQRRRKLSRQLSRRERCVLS
Sequence of UniProt P39656 (P39656 whole entry, looked up): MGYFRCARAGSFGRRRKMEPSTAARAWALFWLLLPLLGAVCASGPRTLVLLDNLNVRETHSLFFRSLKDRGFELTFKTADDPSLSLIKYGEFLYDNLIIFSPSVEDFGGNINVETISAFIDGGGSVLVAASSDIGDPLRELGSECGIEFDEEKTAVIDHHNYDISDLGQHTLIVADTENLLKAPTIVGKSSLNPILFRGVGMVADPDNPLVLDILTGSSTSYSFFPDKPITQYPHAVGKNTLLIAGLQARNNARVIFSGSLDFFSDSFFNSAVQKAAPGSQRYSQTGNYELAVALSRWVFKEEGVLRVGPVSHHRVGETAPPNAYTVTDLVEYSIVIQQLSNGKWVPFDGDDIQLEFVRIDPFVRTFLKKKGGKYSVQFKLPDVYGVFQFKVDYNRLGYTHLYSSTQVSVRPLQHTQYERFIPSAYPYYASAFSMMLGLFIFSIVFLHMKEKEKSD
Sequence of UniProt Q8N8J7 (Q8N8J7 whole entry, looked up): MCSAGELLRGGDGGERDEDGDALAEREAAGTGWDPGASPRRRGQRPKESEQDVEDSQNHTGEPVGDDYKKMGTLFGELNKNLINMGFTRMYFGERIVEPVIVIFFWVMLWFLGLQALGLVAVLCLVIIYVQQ

These targets were tested with Cc1ccc(C(=O)N(CCCN)[C@@H](c2nc3cc(Cl)ccc3c(=O)n2Cc2ccccc2)C(C)C)cc1 [ispinesib] (assay: log2 fold change, soluble protein after heating vs DMSO (PISA); higher = thermal stabilisation; K562 cells, 10 uM, 30 min; active = over 0.2 and 3.5 SD of the protein, either way, in both replicates (recomputed)).
Procedure, shortened: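 K562 cells at 2×10^6 cells/mL were exposed to 10 μM compound for 30 min, then aliquots were heated for 3 min across 48°C-58°C, pooled, and extracted in PBS containing 0.5% NP-40 at 4°C. The supernatant after 21,000xg for 90 min was taken as soluble protein and measured by TMTpro 16plex LC-MS/MS with channel sums equalised. Thermal stability is reported relative to control samples, with values from duplicates. Fold changes are given on a log2 scale.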
DYNC1I2 isoform 2 (UniProt Q13409) gave a log2 fold change of 0.06. For EHBP1L1 (UniProt Q8N3D4), the log2 fold change was -0.047. For DDX5 (UniProt P17844), the log2 fold change was 0.052. With FAM177A1 isoform 2 (UniProt Q8N128) the log2 fold change was -0.082. With EXOC4 (UniProt Q96A65) the log2 fold change was -0.29. E2F4 (UniProt Q16254) was tested, and the log2 fold change was -0.103. In the case of DSN1 (UniProt Q9H410), the log2 fold change is reported as 0.055. For DNM2 isoform 4 (UniProt P50570), the log2 fold change was 0.092. Target CWF19L2 (UniProt Q2TBE0) has a log2 fold change of -0.115. With DDOST (UniProt P39656) the log2 fold change was 0.13. With CTSS (UniProt P25774) the log2 fold change was 0.049. Target DUS3L (UniProt Q96G46) has a log2 fold change of 0. Work on EFL1 (UniProt Q7Z2Z2) yielded a log2 fold change of -0.018. In the case of EEF1A1 (UniProt P68104), the log2 fold change is reported as 0.115. FAM207A (UniProt Q9NSI2) gave a log2 fold change of -0.077. With DPP8 (UniProt Q6V1X1) the log2 fold change was 0.019. In the case of DDX27 (UniProt Q96GQ7), the log2 fold change is reported as 0.004. DBT (UniProt P11182) showed a log2 fold change of 0.009. FAM241A (UniProt Q8N8J7) was tested, and the log2 fold change was -0.069. CYB561A3 isoform 2 (UniProt Q8NBI2) showed a log2 fold change of -0.139. With FAM117A (UniProt Q9C073) the log2 fold change was 0.024. For EHD2 (UniProt Q9NZN4), the log2 fold change was -0.007. DAXX (UniProt Q9UER7) was tested, and the log2 fold change was -0.062.
